Experimental data taken from publication PMC12864922, “TDP-43 directly inhibits mRNA accumulation in neurites through modulation of mRNA stability”.
Whole data set: some 9,900 sequences, median “r (bound/input frequency ratio)” near 0.7, cut for the highest 2% near 6.5. For the sample, the highest values were picked, then their nearest neighbours and some sequences at random.

B1: ENSMUSG00000090935.743|Synj2bp (ssRNA)
RNA: GGGAGUUCUACAGUCCGACGAUCGCUUCGAUAUCCGCAUGCUAAAUACUCCUGGGUAAAAUUUGUAUUAGAAUGGAAAAAAAAAUGAGGGUCAGAAAGGUGAGCUAACUUCAAGUUAGAUACUCCCCUCUAUUUUGGUCUCAAAUUUGUUUUAGUGUGUCCACAACAUGAAAACAUACAAAAACUAUAUUUUAAAAAUCAGUUUACUUUCAUCUUUUCUCUUUAGGCUUUCAAUAAAGACCAGAAGGACUGAUAGACAGCUAGAGAGGAUCGUGUAGGCAUCCAGAUUAGAAUGGAAGAAUCCCUCUUGCGGUCGCACUAGUGUGGAAUUCUCGGGUGUCAAGG
B2: ENSMUSG00000022095.31|Fam160b2|161:165 (ssRNA)
RNA: GGGAGUUCUACAGUCCGACGAUCGCUUCGAUAUCCGCAUGCUACUCUGUCCUCCAUGCCGGGGACUUCAGCUGCAGGACACCUCACCUGUUGACCCCACGAGCUGAGGUUUCAAGGAGGUGCUGGCUCCUAAGGCAGUGGUAUUCUUGGAGCCUUUUAGAGGAGCUAGAGGAUGGCCAGUGAGCGCCUAGAUGCUGCCCUGCAACACAUGCGUGACUAUCUCUGCUAUAUUGUGACCAGGGCCACAACAUGAGACAACUCCAGGGGCCAGGGAGAUGAACUGCUGUCUUUGAGGCUGGCUAAACUCUUGCGGUCGCACUAGUGUGGAAUUCUCGGGUGUCAAGG
B3: ENSMUSG00000042529.39|Kcnj12 (ssRNA)
RNA: GGGAGUUCUACAGUCCGACGAUCGCUUCGAUAUCCGCAUGCUAGUUUUUUCGCAGUAGCUUGGGAAAGUUGGCGGGAGCGUGGAUGGCCAAAAUGACUGGCUCACGGCCUCGGAGGCUGAUGUAUACCCAUGGGCAAGGAGGUGACUUCUUGGGGUAGGGUUGCUCAGGAGUUAGGGACUCUGCUGGAGGCCUUAGGUGCAGGUCCCAGCCCCGGUGGGAGGAGGCUGUGUAUGUACACUUCAUUGGUUUUUAACUUGGGCAAGACUGUUUACAAACAAAAACAAACAAACAAACAAUCAAAACUCUUGCGGUCGCACUAGUGUGGAAUUCUCGGGUGUCAAGG
B4: ENSMUSG00000061578.1488|Ksr2 (ssRNA)
RNA: GGGAGUUCUACAGUCCGACGAUCGCUUCGAUAUCCGCAUGCUAAAUGAAUAUGUGGGUAGAAGGGUGAGUGGGUGGAUGAAUGGAUGGAUAGGUUGGUAGGUUAAUGUAUUCGUGGAUGGGUGAAUGGAUGGAUGGAUAGAUAGAUGGGAAGGUGGAUGGACAGAUGGAUGGAUGGAUAGAUAGAUGGACAGGUGGUUGGUGGAUAAAUGAGUGAAUGAUUAUGUUGAUAGAUAUGUGGGUAGGCUGAAUGGGUGAAUGGAUAGAUCGAUGACUGGAUGGAGGGUGGGUGACUGUAUAGGCAGCUCUUGCGGUCGCACUAGUGUGGAAUUCUCGGGUGUCAAGG
B5: ENSMUSG00000061578.1493|Ksr2 (ssRNA)
RNA: GGGAGUUCUACAGUCCGACGAUCGCUUCGAUAUCCGCAUGCUAUGGAUGAAUGGAUGGAUAGGUUGGUAGGUUAAUGUAUUCGUGGAUGGGUGAAUGGAUGGAUGGAUAGAUAGAUGGGAAGGUGGAUGGACAGAUGGAUGGAUGGAUAGAUAGAUGGACAGGUGGUUGGUGGAUAAAUGAGUGAAUGAUUAUGUUGAUAGAUAUGUGGGUAGGCUGAAUGGGUGAAUGGAUAGAUCGAUGACUGGAUGGAGGGUGGGUGACUGUAUAGGCAGGUGGGUAGGUAGCUGGAUGGGUGGGCGUAUCUCUUGCGGUCGCACUAGUGUGGAAUUCUCGGGUGUCAAGG
B6: ENSMUSG00000061578.1494|Ksr2 (ssRNA)
RNA: GGGAGUUCUACAGUCCGACGAUCGCUUCGAUAUCCGCAUGCUAAAUGGAUGGAUAGGUUGGUAGGUUAAUGUAUUCGUGGAUGGGUGAAUGGAUGGAUGGAUAGAUAGAUGGGAAGGUGGAUGGACAGAUGGAUGGAUGGAUAGAUAGAUGGACAGGUGGUUGGUGGAUAAAUGAGUGAAUGAUUAUGUUGAUAGAUAUGUGGGUAGGCUGAAUGGGUGAAUGGAUAGAUCGAUGACUGGAUGGAGGGUGGGUGACUGUAUAGGCAGGUGGGUAGGUAGCUGGAUGGGUGGGCGUAUAGAAAGCUCUUGCGGUCGCACUAGUGUGGAAUUCUCGGGUGUCAAGG
B7: ENSMUSG00000061578.1492|Ksr2 (ssRNA)
RNA: GGGAGUUCUACAGUCCGACGAUCGCUUCGAUAUCCGCAUGCUAAGUGGGUGGAUGAAUGGAUGGAUAGGUUGGUAGGUUAAUGUAUUCGUGGAUGGGUGAAUGGAUGGAUGGAUAGAUAGAUGGGAAGGUGGAUGGACAGAUGGAUGGAUGGAUAGAUAGAUGGACAGGUGGUUGGUGGAUAAAUGAGUGAAUGAUUAUGUUGAUAGAUAUGUGGGUAGGCUGAAUGGGUGAAUGGAUAGAUCGAUGACUGGAUGGAGGGUGGGUGACUGUAUAGGCAGGUGGGUAGGUAGCUGGAUGGGUGGCUCUUGCGGUCGCACUAGUGUGGAAUUCUCGGGUGUCAAGG
B8: ENSMUSG00000061578.1490|Ksr2 (ssRNA)
RNA: GGGAGUUCUACAGUCCGACGAUCGCUUCGAUAUCCGCAUGCUAGGUAGAAGGGUGAGUGGGUGGAUGAAUGGAUGGAUAGGUUGGUAGGUUAAUGUAUUCGUGGAUGGGUGAAUGGAUGGAUGGAUAGAUAGAUGGGAAGGUGGAUGGACAGAUGGAUGGAUGGAUAGAUAGAUGGACAGGUGGUUGGUGGAUAAAUGAGUGAAUGAUUAUGUUGAUAGAUAUGUGGGUAGGCUGAAUGGGUGAAUGGAUAGAUCGAUGACUGGAUGGAGGGUGGGUGACUGUAUAGGCAGGUGGGUAGGUAGCUCUUGCGGUCGCACUAGUGUGGAAUUCUCGGGUGUCAAGG
B9: ENSMUSG00000061578.1489|Ksr2 (ssRNA)
RNA: GGGAGUUCUACAGUCCGACGAUCGCUUCGAUAUCCGCAUGCUAUAUGUGGGUAGAAGGGUGAGUGGGUGGAUGAAUGGAUGGAUAGGUUGGUAGGUUAAUGUAUUCGUGGAUGGGUGAAUGGAUGGAUGGAUAGAUAGAUGGGAAGGUGGAUGGACAGAUGGAUGGAUGGAUAGAUAGAUGGACAGGUGGUUGGUGGAUAAAUGAGUGAAUGAUUAUGUUGAUAGAUAUGUGGGUAGGCUGAAUGGGUGAAUGGAUAGAUCGAUGACUGGAUGGAGGGUGGGUGACUGUAUAGGCAGGUGGGUCUCUUGCGGUCGCACUAGUGUGGAAUUCUCGGGUGUCAAGG

target: TDP-43 (Homo sapiens, UniProt Q13148 1-414); assay: RNA Bind-n-Seq with designed 260-mer pool; 25 mM Tris-HCl, 150 mM KCl, 3 mM MgCl2, BSA (printed 500 mg/mL), 20 units/mL SUPERase IN; pH not stated; 500 nM RNA pool, 1 h, 4 C; TDP-43 5, 50, 500 nM; high values mean tight binding; conditions: protein: recombinant; tags: SBP (GST cleaved off with PreScission; pGEX-GST-SBP)
Summary of the method: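 Streptavidin beads captured recombinant SBP-tagged TDP-43 at 5, 50 or 500 nM, and the beads were incubated for 1 h at 4 °C with 500 nM of an in vitro-transcribed pool of 260-nt 3′ UTR oligos in 25 mM Tris-HCl, 150 mM KCl, 3 mM MgCl2, BSA and SUPERase IN. After washing, bound RNA was eluted with biotin, reverse transcribed, PCR-amplified and sequenced. Binding is reported as R, the mapped-read-normalized abundance of each oligo in the bound sample divided by its abundance in the input. Two independent protein batches served as duplicates.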

Chain of TDP-43 (Q13148 whole entry): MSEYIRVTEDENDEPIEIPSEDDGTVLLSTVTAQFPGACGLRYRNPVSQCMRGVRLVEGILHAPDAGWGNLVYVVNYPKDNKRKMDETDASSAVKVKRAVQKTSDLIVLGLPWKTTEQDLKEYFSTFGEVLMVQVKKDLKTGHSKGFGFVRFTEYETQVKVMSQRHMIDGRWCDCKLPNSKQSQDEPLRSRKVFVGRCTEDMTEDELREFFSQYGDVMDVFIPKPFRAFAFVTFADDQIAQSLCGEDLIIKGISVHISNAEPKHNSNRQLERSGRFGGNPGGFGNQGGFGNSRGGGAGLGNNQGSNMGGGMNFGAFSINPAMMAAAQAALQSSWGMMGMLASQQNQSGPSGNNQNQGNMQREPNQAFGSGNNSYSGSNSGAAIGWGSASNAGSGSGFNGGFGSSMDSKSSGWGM

Q: How did the binding signal turn out when B1 was run?
A: 0.123 R (bound/input frequency ratio)

Q: For B2, which binding signal is on record?
A: 0.326 R (bound/input frequency ratio)

Q: How did the binding signal turn out when B3 was run?
A: 1.88 R (bound/input frequency ratio)

Q: How did the binding signal turn out when B4 was run?
A: 5.5 R (bound/input frequency ratio)

Q: How did the binding signal turn out when B5 was run?
A: 4.33 R (bound/input frequency ratio)

Q: For B6, which binding signal is on record?
A: 5.89 R (bound/input frequency ratio)

Q: B7 was tested. Which binding signal did it give?
A: 7.07 R (bound/input frequency ratio)

Q: For B8, which binding signal is on record?
A: 11.2 R (bound/input frequency ratio)

Q: Which binding signal does the source give for B9 here?
A: 5.83 R (bound/input frequency ratio)
